Measured values as given in PubChem BioAssay (EPA / NIEHS).
Inconclusive results are not listed. Calls of active or inactive are those of the source. How the source made its calls, unless noted: active means hit-call score of the fitted dose curve at least 0.9, where 1 is the maximum; inactive means score below 0.9.

How the values were obtained:
[1] = ATG_NFI_CIS: Attagene CIS-FACTORIAL HepG2 Assay for human Nuclear Factor I (NFI) (AID 2282989); conditions: HepG2 cis-regulatory reporter, NFI response element transcription; actives raise or lower the signal
In short: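 HepG2 cells transiently transfected with cis-element-driven multiplexed reporter transcription units, dosed for 24 h. Reporter mRNA quantified by RT-PCR, fluorescent labelling, HpaI digestion and capillary electrophoresis; bidirectional fit versus DMSO baseline.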

[2] = biological target: Myc proto-oncogene protein (Homo sapiens) (UniProt P01106); assay: ATG_Myc_CIS: Attagene CIS-FACTORIAL HepG2 Assay for human Myelocytomatosis (Myc) Proto-Oncogene Transcription Factor (AID 2282990); conditions: HepG2, Attagene cis-reporter transcription factor activity; actives raise or lower the signal
Myc proto-oncogene protein (Homo sapiens), sequence (P01106 whole entry, looked up): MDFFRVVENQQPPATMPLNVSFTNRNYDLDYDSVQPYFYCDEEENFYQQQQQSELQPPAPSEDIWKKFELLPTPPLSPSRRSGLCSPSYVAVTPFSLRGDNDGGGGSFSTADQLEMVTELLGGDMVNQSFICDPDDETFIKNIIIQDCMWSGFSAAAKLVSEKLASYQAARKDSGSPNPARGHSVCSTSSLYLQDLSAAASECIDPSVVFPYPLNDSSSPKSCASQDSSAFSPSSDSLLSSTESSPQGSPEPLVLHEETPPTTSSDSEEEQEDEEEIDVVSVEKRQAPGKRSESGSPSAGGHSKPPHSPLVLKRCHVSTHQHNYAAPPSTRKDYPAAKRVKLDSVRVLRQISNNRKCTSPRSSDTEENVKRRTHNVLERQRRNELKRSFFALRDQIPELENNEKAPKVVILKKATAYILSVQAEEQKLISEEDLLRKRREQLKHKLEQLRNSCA
In short: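 Cells of the HepG2 human liver line bear multiple cis-driven reporter transcription units. Reporter mRNA after 24 h exposure is reverse-transcribed, amplified, labelled and resolved by capillary electrophoresis, with gain- or loss-of-signal fitting relative to DMSO.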

[3] = ATG_NRF2_ARE_CIS: Attagene CIS-FACTORIAL HepG2 Assay for human Nuclear Factor Erythroid 2 Related Factor 2 (NFR2) response to Antioxidant Response Elements (ARE) (AID 2282992); conditions: HepG2 Attagene ARE/NRF2 reporter, transcription factor activity; actives raise or lower the signal
In short: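 Cis-factorial assay: transfected HepG2 reporter library, 24 h dosing, mRNA readout via RT-PCR/CE; DMSO-referenced bidirectional analysis.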

[4] = ATG_Oct_MLP_CIS: Attagene CIS-FACTORIAL HepG2 Assay for human Octamer-Binding Transcription Factor (Oct) (AID 2282993); conditions: HepG2 Attagene cis-factorial Oct reporter, mRNA; actives raise or lower the signal
In short: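 HepG2 cells transiently transfected with cis-promoter-driven multiplexed reporter transcription units, dosed for 24 h. Reporter mRNA quantified by RT-PCR, fluorescent labelling, HpaI digestion and capillary electrophoresis; bidirectional fits versus DMSO baseline.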

[5] = biological target: Cellular tumor antigen p53 (Homo sapiens) (UniProt P04637); assay: ATG_p53_CIS: Attagene CIS-FACTORIAL HepG2 Assay for human p53 Transcription Factor (AID 2282994); conditions: HepG2 p53 cis-element reporter, Attagene mRNA; actives raise or lower the signal
Cellular tumor antigen p53 (Homo sapiens), sequence (P04637 whole entry, looked up): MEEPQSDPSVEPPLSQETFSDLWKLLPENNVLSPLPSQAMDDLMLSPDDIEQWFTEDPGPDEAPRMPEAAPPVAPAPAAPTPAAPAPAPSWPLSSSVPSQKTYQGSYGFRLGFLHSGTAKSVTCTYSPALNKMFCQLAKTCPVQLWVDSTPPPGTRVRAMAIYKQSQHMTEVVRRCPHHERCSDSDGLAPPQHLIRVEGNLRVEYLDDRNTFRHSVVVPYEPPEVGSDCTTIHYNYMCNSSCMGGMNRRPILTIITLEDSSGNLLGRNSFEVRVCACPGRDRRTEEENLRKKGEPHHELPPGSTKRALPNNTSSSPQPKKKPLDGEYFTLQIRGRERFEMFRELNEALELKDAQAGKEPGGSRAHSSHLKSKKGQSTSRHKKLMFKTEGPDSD
In short: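 Using HepG2 hepatoma cells carrying cis-acting multiplexed reporters, mRNA induction is detected after a 24 h exposure. Gain- and loss-of-signal responses are fitted relative to DMSO-treated cells.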

[6] = biological target: human Peroxisome Proliferator-activated Receptor alpha (PPARa), PPARA (gene 5465) (UniProt Q07869); assay: ATG_PPARa_TRANS: Attagene TRANS-FACTORIAL HepG2 Assay for human Peroxisome Proliferator-activated Receptor alpha (PPARa) (AID 2283001; active means hit-call score of the fitted dose curve at least 0.9, where 1 is the maximum)
human Peroxisome Proliferator-activated Receptor alpha (PPARa), PPARA (gene 5465), sequence (Q07869 whole entry, looked up, the tested form may be a part): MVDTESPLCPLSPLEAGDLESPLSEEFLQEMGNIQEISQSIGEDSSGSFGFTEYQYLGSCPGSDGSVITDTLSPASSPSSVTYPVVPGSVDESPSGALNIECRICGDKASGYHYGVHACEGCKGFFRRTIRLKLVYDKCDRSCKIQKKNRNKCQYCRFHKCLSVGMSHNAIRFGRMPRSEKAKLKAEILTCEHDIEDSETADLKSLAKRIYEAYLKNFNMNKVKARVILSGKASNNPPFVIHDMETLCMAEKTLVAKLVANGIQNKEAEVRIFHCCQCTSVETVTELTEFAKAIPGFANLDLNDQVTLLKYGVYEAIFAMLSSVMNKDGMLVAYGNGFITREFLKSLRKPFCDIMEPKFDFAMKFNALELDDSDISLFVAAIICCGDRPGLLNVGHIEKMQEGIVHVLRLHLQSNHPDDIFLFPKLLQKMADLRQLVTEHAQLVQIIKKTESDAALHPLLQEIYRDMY
In short: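 Read-out is fluorescence of reporter cDNA fragments resolved by capillary electrophoresis after RT-PCR. Human HepG2 liver cells carried transfected PPARa-Gal4 chimera and GAL4-UAS reporter units, treated 24 h; activity scored as increase over DMSO.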

[7] = biological target: human Peroxisome Proliferator-activated Receptor delta (PPARd), PPARD (gene 5467) (UniProt Q03181); assay: ATG_PPARd_TRANS: Attagene TRANS-FACTORIAL HepG2 Assay for human Peroxisome Proliferator-activated Receptor delta (PPARd) (AID 2283002; active means hit-call score of the fitted dose curve at least 0.9, where 1 is the maximum)
human Peroxisome Proliferator-activated Receptor delta (PPARd), PPARD (gene 5467), sequence (Q03181 whole entry, looked up): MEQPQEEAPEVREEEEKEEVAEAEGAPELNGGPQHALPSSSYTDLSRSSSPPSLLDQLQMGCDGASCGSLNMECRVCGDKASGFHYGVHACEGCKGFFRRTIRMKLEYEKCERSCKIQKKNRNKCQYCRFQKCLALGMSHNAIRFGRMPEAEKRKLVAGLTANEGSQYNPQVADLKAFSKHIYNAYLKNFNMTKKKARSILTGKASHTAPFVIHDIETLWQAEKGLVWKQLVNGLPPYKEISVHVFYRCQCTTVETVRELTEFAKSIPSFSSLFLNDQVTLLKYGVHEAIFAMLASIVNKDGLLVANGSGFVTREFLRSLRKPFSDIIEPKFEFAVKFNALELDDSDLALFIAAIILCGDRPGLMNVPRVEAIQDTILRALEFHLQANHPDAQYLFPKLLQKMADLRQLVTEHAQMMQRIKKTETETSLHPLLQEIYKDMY
In short: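 Cell-based TRANS reporter: HepG2, transient MRTU transfection, 24 h exposure. Readout = reporter mRNA (RT-PCR/CE, 6-FAM). Gain-of-signal fit vs DMSO control.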

[8] = biological target: Nuclear receptor subfamily 1 group I member 2 (Homo sapiens) (UniProt O75469); assay: ATG_PXR_TRANS: Attagene TRANS-FACTORIAL HepG2 Assay for human Pregnane X Receptor (PXR) (AID 2283008; active means hit-call score of the fitted dose curve at least 0.9, where 1 is the maximum)
Nuclear receptor subfamily 1 group I member 2 (Homo sapiens), sequence (O75469 whole entry, looked up, the tested form may be a part): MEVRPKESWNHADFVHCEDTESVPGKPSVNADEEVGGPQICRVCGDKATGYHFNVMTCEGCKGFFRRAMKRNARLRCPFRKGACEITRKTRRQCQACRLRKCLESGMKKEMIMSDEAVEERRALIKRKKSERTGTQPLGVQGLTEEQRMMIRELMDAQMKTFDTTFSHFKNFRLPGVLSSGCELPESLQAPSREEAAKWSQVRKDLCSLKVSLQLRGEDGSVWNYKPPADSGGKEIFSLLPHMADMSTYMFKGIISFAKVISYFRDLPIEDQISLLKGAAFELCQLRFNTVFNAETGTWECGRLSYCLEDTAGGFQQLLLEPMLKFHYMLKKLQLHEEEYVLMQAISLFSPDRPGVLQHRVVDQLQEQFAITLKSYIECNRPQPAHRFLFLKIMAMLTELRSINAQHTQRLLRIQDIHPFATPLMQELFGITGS
In short: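 Fluorescence intensity of FAM-labelled, HpaI-digested reporter amplicons, separated by capillary electrophoresis, quantifies induction. HepG2 cells with PXR-Gal4 trans-reporter system were exposed 24 h; DMSO defines baseline.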

[9] = biological target: Retinoic acid receptor alpha (Homo sapiens) (UniProt P10276); assay: ATG_RARa_TRANS: Attagene TRANS-FACTORIAL HepG2 Assay for human Retinoic Acid Receptor alpha (RARa) (AID 2283005; active means hit-call score of the fitted dose curve at least 0.9, where 1 is the maximum)
Retinoic acid receptor alpha (Homo sapiens), sequence (P10276 whole entry, looked up, the tested form may be a part): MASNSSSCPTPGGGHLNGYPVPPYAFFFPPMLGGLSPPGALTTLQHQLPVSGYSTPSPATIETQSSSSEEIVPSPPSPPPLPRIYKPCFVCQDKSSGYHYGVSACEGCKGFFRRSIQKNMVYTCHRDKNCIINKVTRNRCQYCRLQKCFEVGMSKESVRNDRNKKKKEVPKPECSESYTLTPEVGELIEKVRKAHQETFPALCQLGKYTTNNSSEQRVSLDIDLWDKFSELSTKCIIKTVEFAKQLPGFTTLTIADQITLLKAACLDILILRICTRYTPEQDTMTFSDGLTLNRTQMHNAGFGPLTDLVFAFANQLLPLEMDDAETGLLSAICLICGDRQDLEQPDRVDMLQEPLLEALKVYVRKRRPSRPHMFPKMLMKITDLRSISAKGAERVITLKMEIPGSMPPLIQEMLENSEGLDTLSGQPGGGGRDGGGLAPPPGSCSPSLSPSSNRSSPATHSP
In short: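 Reporter transcripts, measured by RT-PCR with fluorescent labeling and capillary electrophoresis after 24 h dosing, reflect activity of an exogenous human RARa–GAL4 fusion in transiently transfected HepG2. Fitted for increase relative to DMSO.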

[10] = biological target: Peroxisome proliferator-activated receptor gamma (Homo sapiens) (UniProt P37231); assay: ATG_PPARg_TRANS: Attagene TRANS-FACTORIAL HepG2 Assay for human Peroxisome Proliferator-activated Receptor-gamma (PPARg) (AID 2283007; active means hit-call score of the fitted dose curve at least 0.9, where 1 is the maximum)
Peroxisome proliferator-activated receptor gamma (Homo sapiens), sequence (P37231 whole entry, looked up, the tested form may be a part): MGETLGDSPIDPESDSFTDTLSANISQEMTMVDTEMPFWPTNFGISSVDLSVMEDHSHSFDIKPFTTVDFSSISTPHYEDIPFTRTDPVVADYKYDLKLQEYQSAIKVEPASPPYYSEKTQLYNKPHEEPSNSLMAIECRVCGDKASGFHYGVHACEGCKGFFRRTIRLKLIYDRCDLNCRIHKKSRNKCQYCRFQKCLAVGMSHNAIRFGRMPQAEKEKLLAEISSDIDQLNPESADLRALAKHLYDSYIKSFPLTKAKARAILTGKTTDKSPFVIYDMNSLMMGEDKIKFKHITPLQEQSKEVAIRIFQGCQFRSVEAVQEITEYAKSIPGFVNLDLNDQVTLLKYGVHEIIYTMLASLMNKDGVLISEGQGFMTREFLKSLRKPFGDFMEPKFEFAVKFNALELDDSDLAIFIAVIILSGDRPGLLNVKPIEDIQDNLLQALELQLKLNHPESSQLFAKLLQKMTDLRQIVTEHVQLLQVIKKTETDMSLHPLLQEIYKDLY
In short: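 HepG2 cells transiently transfected with multiplexed GAL4-UAS reporter units and exogenous chimeric NR-Gal4 proteins; reporter mRNA quantified after 24 h compound exposure by RT-PCR, fluorescent labelling, HpaI digestion and capillary electrophoresis; gain-of-signal fitted versus DMSO baseline.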

[11] = biological target: human Retinoic Acid Receptor gamma (RARg), RARG (gene 5916) (UniProt P13631); assay: ATG_RARg_TRANS: Attagene TRANS-FACTORIAL HepG2 Assay for human Retinoic Acid Receptor gamma (RARg) (AID 2283009; active means hit-call score of the fitted dose curve at least 0.9, where 1 is the maximum)
human Retinoic Acid Receptor gamma (RARg), RARG (gene 5916), sequence (P13631 whole entry, looked up, the tested form may be a part): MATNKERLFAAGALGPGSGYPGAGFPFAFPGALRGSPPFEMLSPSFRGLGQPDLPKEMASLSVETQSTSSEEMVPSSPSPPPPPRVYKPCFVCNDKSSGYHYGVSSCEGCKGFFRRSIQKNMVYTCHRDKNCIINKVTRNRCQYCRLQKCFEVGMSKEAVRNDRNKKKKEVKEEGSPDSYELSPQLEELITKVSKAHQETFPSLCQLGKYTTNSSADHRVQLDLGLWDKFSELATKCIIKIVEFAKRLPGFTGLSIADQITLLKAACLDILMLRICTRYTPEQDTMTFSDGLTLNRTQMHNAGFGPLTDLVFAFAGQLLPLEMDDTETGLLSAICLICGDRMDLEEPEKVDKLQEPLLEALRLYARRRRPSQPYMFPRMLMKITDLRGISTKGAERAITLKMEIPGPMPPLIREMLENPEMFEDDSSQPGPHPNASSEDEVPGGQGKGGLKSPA
In short: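 HepG2 transiently transfected with GAL4-UAS reporter units and chimeric NR-Gal4 constructs; 24 h compound exposure. Reporter mRNA quantified by RT-PCR, FAM labeling, HpaI digestion and capillary electrophoresis; gain-of-signal versus DMSO.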

[12] = biological target: human Retinoic Acid Receptor beta (RARb), RARB (gene 5915) (UniProt P10826); assay: ATG_RARb_TRANS: Attagene TRANS-FACTORIAL HepG2 Assay for human Retinoic Acid Receptor beta (AID 2283004; active means hit-call score of the fitted dose curve at least 0.9, where 1 is the maximum)
human Retinoic Acid Receptor beta (RARb), RARB (gene 5915), sequence (P10826 whole entry, looked up, the tested form may be a part): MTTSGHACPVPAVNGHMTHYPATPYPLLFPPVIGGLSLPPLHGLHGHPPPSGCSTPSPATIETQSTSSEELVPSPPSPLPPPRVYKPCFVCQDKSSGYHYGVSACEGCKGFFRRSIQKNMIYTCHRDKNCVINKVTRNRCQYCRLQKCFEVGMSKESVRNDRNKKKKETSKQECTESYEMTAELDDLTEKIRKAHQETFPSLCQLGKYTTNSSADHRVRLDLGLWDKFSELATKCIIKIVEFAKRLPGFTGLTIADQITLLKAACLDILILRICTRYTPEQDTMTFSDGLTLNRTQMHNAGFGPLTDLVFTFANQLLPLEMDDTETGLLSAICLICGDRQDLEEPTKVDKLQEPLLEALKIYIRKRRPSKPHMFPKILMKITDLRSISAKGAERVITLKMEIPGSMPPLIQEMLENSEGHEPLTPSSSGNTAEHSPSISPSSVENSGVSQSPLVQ
In short: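 Fluorescent capillary-electrophoresis detection of GAL4-UAS reporter mRNA defines the endpoint, with induction over DMSO-treated wells scored as activity. Transiently transfected human hepatoma HepG2 cells expressing exogenous NR–Gal4 proteins are exposed to test chemicals for 24 h.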

[13] = biological target: human RAR-related Orphan Receptor beta (RORb), RORB (gene 6096) (UniProt Q92753); assay: ATG_RORb_TRANS: Attagene TRANS-FACTORIAL HepG2 Assay for human RAR-related Orphan Receptor beta (RORb) (AID 2283010; active means hit-call score of the fitted dose curve at least 0.9, where 1 is the maximum)
human RAR-related Orphan Receptor beta (RORb), RORB (gene 6096), sequence (Q92753 whole entry, looked up, the tested form may be a part): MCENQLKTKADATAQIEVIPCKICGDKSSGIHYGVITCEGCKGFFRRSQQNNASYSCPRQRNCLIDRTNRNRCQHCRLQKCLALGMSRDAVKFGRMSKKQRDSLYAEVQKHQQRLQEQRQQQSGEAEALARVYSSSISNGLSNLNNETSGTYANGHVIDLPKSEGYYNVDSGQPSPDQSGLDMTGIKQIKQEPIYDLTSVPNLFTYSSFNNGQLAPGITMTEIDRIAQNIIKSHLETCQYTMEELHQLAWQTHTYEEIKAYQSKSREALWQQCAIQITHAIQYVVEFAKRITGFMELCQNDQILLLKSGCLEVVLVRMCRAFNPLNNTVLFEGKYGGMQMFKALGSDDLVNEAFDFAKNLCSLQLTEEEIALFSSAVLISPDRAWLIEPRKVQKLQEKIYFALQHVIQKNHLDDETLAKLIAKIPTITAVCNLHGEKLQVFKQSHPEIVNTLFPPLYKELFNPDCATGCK
In short: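 HepG2 cells transiently transfected with GAL4-UAS reporter units expressing chimeric NR-Gal4 protein; reporter mRNA measured 24 h after dosing by RT-PCR, 6-FAM labelling and capillary electrophoresis. Gain-of-signal fitted relative to DMSO baseline.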

[14] = ATG_NF_kB_CIS: Attagene CIS-FACTORIAL HepG2 Assay for human Nuclear Factor Kappa B (NF-kB) (AID 2282991); conditions: HepG2 Attagene cis-factorial NF-kB reporter mRNA; actives raise or lower the signal
In short: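 HepG2 cells transiently transfected with multiplexed cis-element reporter units measuring endogenous transcription factor activity; reporter mRNA read 24 h after dosing by RT-PCR, fluorescent labelling, HpaI digestion and capillary electrophoresis. Bidirectional fit against DMSO baseline.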

Measured: AC50

CCc1cccc(CC)c1NC(=O)C(=O)O
inactive: [1] | [2] | [3] | [4] | [5] | [6] | [7] | [8]

OCC1CCC(CO)CC1 (configuration not stated)
inactive: [1] | [2] | [3] | [4] | [5] | [6] | [7] | [9] | [10] | [11]

FC(F)(F)C1(F)C(F)(F)C(F)(F)C(F)(F)C1(F)F
inactive: [1] | [2] | [3] | [4] | [5] | [6] | [7] | [12] | [9] | [11] | [13]

COc1cc([N+](=O)[O-])ccc1N
inactive: [1] | [2] | [14] | [4] | [5] | [6] | [8]

O=CC(F)(F)C(F)(F)C(F)(F)C(F)F
inactive: [1] | [2] | [3] | [4] | [5] | [6] | [7] | [10] | [8] | [13]

FC(F)(F)C1(F)C(F)(F)C(F)(F)C(F)(F)C(F)(C(F)(F)F)C1(F)F (configuration not stated)
inactive: [1] | [2] | [3] | [4] | [5] | [6] | [7] | [9] | [11]

Oc1c(Cl)ccc(Cl)c1Cl
active: [10] 19.5 µM
inactive: [1] | [2] | [3] | [4] | [5] | [6] | [9] | [8] | [11] | [13]

CCCCCCCCCCCCCCCC(=O)OC
inactive: [1] | [2] | [3] | [4] | [5] | [6] | [7] | [12] | [9] | [10] | [8] | [11]

NCCN
inactive: [1] | [2] | [3] | [4] | [5] | [7] | [12] | [9] | [10]
